Some test systems named below: SK-MEL-2 melanoma; EKVX NSCLC; SN12C renal; UO-31 renal; TK-10 renal; ACHN renal; CAKI-1 renal; A498 renal; CCRF-CEM leukemia; SR leukemia; RPMI-8226 leukemia; OVCAR-8 ovarian; OVCAR-5 ovarian; OVCAR-4 ovarian; SK-OV-3 ovarian; IGROV1 ovarian; OVCAR-3 ovarian; HS 578T breast; NCI/ADR-RES ovarian.
What all share (assay): NCI-60 one-dose screen, 48 h (100 = growth as untreated, 0 = no growth, -100 = all killed)
Holding throughout (details): 10 µM unless noted

The panel holds about 83,000 compounds, 20% with a hit somewhere; the sample as a whole holds those more often.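 Growth was measured after 48 h exposure to one concentration of compound in 96-well plates. Values under 10 count as active.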 Values without a mark were called inactive. The source made the active and inactive calls.

Regarding `COc1cccc(-c2nn(-c3ccccc3)cc2-c2ccnc(NCCCNC(=O)c3ccc(F)cc3)c2)c1`, the growth is 51.6% with SK-MEL-2 melanoma; 44.5% in the experiment with EKVX NSCLC; 62.6% in the experiment with SN12C renal; 40.5% with UO-31 renal; 57.8% with TK-10 renal; 71% with ACHN renal. The growth in the experiment with CAKI-1 renal was 52.4%; in the experiment on A498 renal it was 31%; in the experiment on CCRF-CEM leukemia, 38.6%; in the experiment with SR leukemia, -14.2% (active); in the experiment with RPMI-8226 leukemia, 38.2%; in the experiment on OVCAR-8 ovarian, 45.9%. For the same compound, the growth is 85.4% in the experiment on OVCAR-5 ovarian; 42.1% with OVCAR-4 ovarian; 48.2% in the experiment on SK-OV-3 ovarian; 47.5% with IGROV1 ovarian; 37.7% in the experiment on OVCAR-3 ovarian; 61.4% in the experiment with HS 578T breast. Also, the growth in the experiment on NCI/ADR-RES ovarian is 14.4%.
In the case of `O=C(c1ccc(Nc2nccc(NCCCCNc3ccnc4cc(Cl)ccc34)n2)cc1)N1CCCCC1`, the growth in the experiment on SK-MEL-2 melanoma was 68.7%; in the experiment on EKVX NSCLC, 67.5%; with SN12C renal it was 67.4%; with UO-31 renal it was 73.9%; in the experiment on TK-10 renal it was 91.5%; in the experiment with ACHN renal, 37.8%. The growth with CAKI-1 renal is 86.1%; with A498 renal it was 68%; in the experiment with CCRF-CEM leukemia, -11.8% (active); in the experiment on SR leukemia, -27.3% (active); with RPMI-8226 leukemia it was 8.24% (active); with OVCAR-8 ovarian, 23%. Moreover, the growth was 91.9% in the experiment with OVCAR-5 ovarian; 49% in the experiment on OVCAR-4 ovarian; 97.7% in the experiment with SK-OV-3 ovarian; 46.5% in the experiment with IGROV1 ovarian; 36.6% in the experiment with OVCAR-3 ovarian; 65% in the experiment on HS 578T breast. In addition, the growth in the experiment with NCI/ADR-RES ovarian is 89%.
As for `Clc1cc(Cl)cc(Nc2ccc3cc(OCCCN4CCOCC4)ccc3n2)c1`, the growth was 63.9% with SK-MEL-2 melanoma; 69.3% with EKVX NSCLC; 60.1% in the experiment on SN12C renal; 26.5% in the experiment with UO-31 renal; 47% in the experiment on TK-10 renal; 42% with ACHN renal. The growth was 75.3% with CAKI-1 renal; 51% in the experiment on A498 renal; 12.9% in the experiment with CCRF-CEM leukemia; 1.31% (active) in the experiment on SR leukemia; -2.42% (active) with RPMI-8226 leukemia; 44.4% with OVCAR-8 ovarian. Besides, the growth is 65.7% in the experiment with OVCAR-5 ovarian; 46.8% with OVCAR-4 ovarian; 67.4% in the experiment on SK-OV-3 ovarian; 58% in the experiment on IGROV1 ovarian; 60% in the experiment with OVCAR-3 ovarian; 25% with HS 578T breast. Also, in the experiment with NCI/ADR-RES ovarian, the growth was 51%.
Regarding `COc1ccc(-c2cc(-c3cc(OC)ccc3OC)nc(SCC(=O)c3ccccc3)c2C#N)cc1`, the growth is 89.6% in the experiment with SK-MEL-2 melanoma; 100% in the experiment with EKVX NSCLC; 93.7% in the experiment with SN12C renal; 81.9% in the experiment on UO-31 renal; 114% in the experiment on TK-10 renal; 91.6% in the experiment with ACHN renal. The growth in the experiment with CAKI-1 renal was 95.3%; in the experiment with A498 renal, 93.9%; in the experiment with CCRF-CEM leukemia it was 111%; in the experiment with SR leukemia, 83.3%; in the experiment on RPMI-8226 leukemia, 105%; with OVCAR-8 ovarian, 96.6%. Further, the growth in the experiment on OVCAR-5 ovarian was 103%; in the experiment on OVCAR-4 ovarian, 91.8%; in the experiment with SK-OV-3 ovarian it was 86.7%; in the experiment with IGROV1 ovarian, 97.3%; with OVCAR-3 ovarian, 108%; in the experiment with HS 578T breast it was 97.3%. In the experiment on NCI/ADR-RES ovarian, the growth is 93.1%.
`Nc1cc2c3c(cccc3c1)C(=O)N(CCN1CCCC1)C2=O`: the growth was 60.2% in the experiment with SK-MEL-2 melanoma; 73% in the experiment with EKVX NSCLC; 31.9% in the experiment on SN12C renal; 13.5% in the experiment on UO-31 renal; 105% with TK-10 renal; 4.18% (active) in the experiment with ACHN renal. Also, the growth was 7.81% (active) with CAKI-1 renal; 0.673% (active) in the experiment with A498 renal; 28.7% in the experiment with CCRF-CEM leukemia; -6.11% (active) in the experiment with SR leukemia; 7.72% (active) in the experiment on RPMI-8226 leukemia; 34.4% with OVCAR-8 ovarian. The growth in the experiment with OVCAR-5 ovarian is 65.6%; with OVCAR-4 ovarian it was 49.2%; with SK-OV-3 ovarian, 36.9%; in the experiment on IGROV1 ovarian, 8.96% (active); in the experiment on OVCAR-3 ovarian, 49.9%; in the experiment on HS 578T breast, 35.2%. The growth with NCI/ADR-RES ovarian is 35.1%.
Regarding `O=C(NCCCNc1cc(-c2cn(-c3ccccc3)nc2-c2cccc(O)c2)ccn1)c1cccc(O)c1`, the growth with SK-MEL-2 melanoma was 83.5%; in the experiment on EKVX NSCLC, 71.4%; in the experiment with SN12C renal, 76.6%; in the experiment on UO-31 renal, 85.8%; in the experiment with TK-10 renal, 115%; in the experiment on ACHN renal it was 89.4%. For the same compound, the growth is 98.4% in the experiment with CAKI-1 renal; 102% in the experiment with A498 renal; 40.5% in the experiment on CCRF-CEM leukemia; -9.11% (active) in the experiment on SR leukemia; 45.2% in the experiment with RPMI-8226 leukemia; 40.9% with OVCAR-8 ovarian. Also, the growth is 107% in the experiment with OVCAR-5 ovarian; 67.8% in the experiment with OVCAR-4 ovarian; 69.3% in the experiment on SK-OV-3 ovarian; 84.5% in the experiment with IGROV1 ovarian; 58.3% in the experiment on OVCAR-3 ovarian; 34.2% in the experiment on HS 578T breast. Also, the growth in the experiment on NCI/ADR-RES ovarian is 95%.
Consider `CN1CCN(CCCOc2ccc3nc(Nc4ccc(F)c(F)c4)ccc3c2)CC1`, for which the growth in the experiment on SK-MEL-2 melanoma is 54.4%; in the experiment on EKVX NSCLC, 61.7%; in the experiment with SN12C renal, 68%; with UO-31 renal it was 47.4%; in the experiment on TK-10 renal it was 41.7%; in the experiment with ACHN renal it was 44.3%. Besides, the growth in the experiment with CAKI-1 renal was 73.3%; with A498 renal, 33.4%; in the experiment with CCRF-CEM leukemia, 17.2%; with SR leukemia it was -6.22% (active); in the experiment on RPMI-8226 leukemia it was 28.8%; in the experiment with OVCAR-8 ovarian, 53.1%. In addition, the growth in the experiment on OVCAR-5 ovarian is 41%; with OVCAR-4 ovarian, 51.2%; in the experiment on SK-OV-3 ovarian, 49.6%; in the experiment with IGROV1 ovarian, 58.9%; in the experiment on OVCAR-3 ovarian it was 67.4%; with HS 578T breast, 33.8%. In addition, the growth with NCI/ADR-RES ovarian is 70.6%.
Regarding `O=C(CCCCCCN1CC(=O)N2[C@@H](c3ccccc3Cl)c3[nH]c4ccccc4c3C[C@H]2C1=O)NO`, the growth in the experiment with SK-MEL-2 melanoma was 70.1%; with EKVX NSCLC, 82.2%; in the experiment on SN12C renal, 70.1%; in the experiment with UO-31 renal, 55.6%; in the experiment with TK-10 renal, 68.9%; with ACHN renal, 81.7%. Besides, the growth is 71.4% with CAKI-1 renal; 73.5% in the experiment on A498 renal; 17.8% with CCRF-CEM leukemia; 15.9% in the experiment with SR leukemia; 14.8% in the experiment on RPMI-8226 leukemia; 49.6% with OVCAR-8 ovarian. The growth in the experiment with OVCAR-5 ovarian is 61%; with OVCAR-4 ovarian it was 68.3%; in the experiment with SK-OV-3 ovarian, 84.8%; with IGROV1 ovarian, 66.5%; in the experiment on OVCAR-3 ovarian it was 56.9%; in the experiment with HS 578T breast, 59.2%. For the same compound, the growth with NCI/ADR-RES ovarian was 89.8%.

The record behind these values is PubChem BioAssay (NCI).
